Compound activity from PubChem.
HT1080NT lethal – kills 2HG-producing HT-1080-NT fibrosarcoma cells. HT-1080-NT fibrosarcoma viability, CellTiter-Glo ATP luminescence, 48 h. Potency, µM (top dose mostly 46.1 µM), inactives show at the top dose activity, negative = less viability, actives largely listed as cytotoxic. 360,000 tested, 1.6% active. AID 686970;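 also: NT is the 2HG producing partner of a matched IDH1 knockdown line; 0% = DMSO-treated cells and -100% = media-only wells without cells; nearly all actives have a fitted effect of over 55% in size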
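Compounds were tested in concentration-response format on HT-1080-NT cells for 48 hours at 37 degrees C. Cell viability came from CellTiter-Glo luminescence; curves were classified by r2, response magnitude and activity.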
SW480 rereplic – DNA re-replication induction in SW480 cells; 340,000 tested, 1.8% active; Potency, µM (series often up to 46.1 µM), inactives show top-dose re-replication activation, hits mostly activators; SW480 DNA re-replication, Hoechst DNA content imaging, 48 h; AID 624297; also: % of control where 0% means no effect; nearly all actives have a fitted effect of over 55% in size
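Image-based read-out: total Hoechst fluorescence of nuclei (405 nm excitation, 500-530 nm emission), with hits raising the fraction of high-intensity nuclei. SW480 colon cells incubated 48 hr with compounds at 37 C.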
KB-3-1 cytotox – KB-3-1 parental cell cytotoxicity | 400,000 tested, 1.4% active | Potency, µM (series often up to 46.1 µM), hits mostly cytotoxic | KB-3-1 viability, CellTiter-Glo ATP luminescence, 72 h | AID 1347075; also: % is scaled to controls: 0 for no effect and ±100 for the full control effect; nearly all actives have a fitted effect of over 60% in size
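Here the drug-naive KB-3-1 line serves as comparator for MDR sub-line selectivity; cells received compound titrations, 72 h at 37 °C, then CellTiter-Glo readout.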
KB-V1 cytotox – kills drug-selected multidrug resistant KB-V1 cells. 400,000 tested, 3.4% active. Potency, µM (highest dose often 46.1 µM), most hits filed as cytotoxic. KB-V1 MDR cells viability, CellTiter-Glo, 72 h; also: % is scaled to controls: 0 for no effect and ±100 for the full control effect; nearly all actives have a fitted effect of over 60% in size
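Cytotoxicity via CellTiter-Glo luminescence after 72 h compound exposure at 37 degrees C. Cells: drug-selected KB-V1 line, DMEM phenol-red free plus 10% FBS. Compounds tested at multiple concentrations; normalized data fitted to concentration-effect curves.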
MCF10A rerep – DNA re-replication induction in MCF 10a cells; MCF 10A DNA re-replication, Hoechst nuclear intensity, 48 h; Potency, µM (doses to about 46.1 µM), inactives show top-dose activity, positive = re-replication, hits mostly activators; 350,000 tested, 2.9% active; AID 624296; also: % of control where 0% means no effect; nearly all actives have a fitted effect of over 50% in size
HT1080 IDH1KD tx – HT-1080 IDH1 knockdown cell toxicity (counter line); HT-1080 IDH1 knockdown viability, ATP luminescence, 48 h; Potency, µM (highest dose often 46.1 µM), inactives show at the top dose activity, negative = toxicity, hits mostly cytotoxic; 360,000 tested, 2% active; AID 686971;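 also: 0% = DMSO wells and -100% = cell-free medium wells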
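In this qHTS, HT-1080 cells depleted of IDH1 are exposed for 48 h at 37 °C to compound titrations. Toxicity is scored from CellTiter-Glo luminescence, with DMSO as full viability and medium alone as none.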
Numbers without * were called inactive; i = inactive; ? = inconclusive; · = no result shown; ! = a repeat was not active; [ ] = dose if it differs, or a comment. Sampled rows, rich in hits. Any-hit rate of the full collection: about 7.9%. Calls follow the shape of the dose curve; as a rule, active = well fitted curve in the direction sought with a large enough effect; inconclusive = small, poorly fitted or top-dose-only effect, or another doubt; inactive = no such curve, though single readings can be large; an effect the other way counts as inactive or inconclusive. Potency is read from the fitted curve at half-maximal effect.

SMILES | HT1080NT lethal | SW480 rereplic | KB-3-1 cytotox | KB-V1 cytotox | MCF10A rerep | HT1080 IDH1KD tx
COc1ccc(OC)c(NC(=O)CSc2nnc(-c3cccnc3)s2)c1 | 18.4µM* | 10.8% | i | i | 13.5% | 18.4µM*
CCSc1nnc(NC(=O)C(NC(=O)c2ccc(Cl)cc2)C(C)C)s1 (stereo not given) | 1.3% | -2.3% | i | 11.6µM* | 2.0% | 0.6%
O=C1c2cccnc2-c2ncccc21 | 19.0% | -5.3% | i | i | -6.1% | 11.4%
O=C(CN1C(=O)/C(=C/c2cccc(Br)c2)SC1=S)NCCCN1CCOCC1 | -12.3% | 12.4% | · | · | -0.1% | -29.9%
Cc1ccc2oc(=S)n(C)c2c1 | -3.8% | ? | i | i | -7.2% | -10.1%
CN(Cc1ccccc1)C(=O)c1cccnc1 | 13.1% | -9.1% | i | i | 2.6% | 12.3%
Cc1ccc(C)c(N2CCN(C(=O)CCS(=O)(=O)c3ccc4c(c3)oc(=O)n4C)CC2)c1 | -12.7% | 11.8% | ? | 6.51µM*! | 1.1% | 0.8%
CCC[N+](C)(C)c1ccc(/C=C/c2ccnc3ccccc23)cc1 | · | · | 1.64µM* | ? | · | ·
CC(C)Nc1ccc(Nc2ccnc3cc4ccccc4cc23)cc1 | ? | -50.6% | 16.4µM* | ? | ? | 5.17µM*
COc1cccc(C=NNC(=O)c2ccncc2)c1O | ? | ? | 20.6µM* | i | ? | 1.46µM*
COc1cc(OC)cc(-c2nc3nc(C)c(CCC(=O)Nc4cc(C)cc(C)c4)c(C)n3n2)c1 | · | · | i | i | · | ·
CCN(CC)S(=O)(=O)c1ccc2c(c1)nc(CCC(=O)Nc1ccc3c(c1)OCO3)n2CC | -3.9% | -5.0% | i | 14.6µM* | 2.3% | 2.5%
CN(C)c1ccc(/C=C2\Cc3ccccc3C2=O)cc1 | · | · | i | i | · | ·
CCCCNC(=O)COC(=O)c1c2c(nc3ccccc13)CCC2 | -9.6% | -5.2% | i | i | -1.9% | -13.3%
Cc1oc(-c2cccc(Cl)c2)nc1CN1CCCC(C(=O)NCCCN2CCOCC2)C1 (stereo not given) | -20.7% | 12.0% | i | 13µM* | ? | -28.7%
O=C(Nc1ccccc1O)c1cc(S(=O)(=O)N2CCOCC2)c(Cl)cc1Cl | ? | ? | i | 2.91µM* | ? | -22.3%
Cc1nnn(-c2nonc2N)c1C(=O)N/N=C/c1cccc2ccccc12 | 17.8% | ? | i | i | 0.9% | 8.4%
Cc1ccc(C)c(Cn2nc(-c3cc(C)ccc3C)ccc2=O)c1 | ? | 116.3% | i | ? | ? | 18.4µM*
Cc1cccc(Nc2nnc(SCC(O)=C(C#N)c3nc4ccccc4[nH]3)s2)c1 | -27.7% | 25.3% | i | i | 14.6µM* | ?
CC1(C(=O)NCc2ccccc2Br)CCN1C(=O)Cc1ccc(-c2ccccc2)cc1 (stereo not given) | 16.4µM* | · | ? | ? | · | ?
Cc1cccnc1NC(=O)c1ccc([N+](=O)[O-])o1 | -1.4% | ? | i | i | 0.2% | 15.6%
Cc1ccccc1OCC(O)CN1CCN(CC(O)COc2ccccc2C)C(C)C1 (stereo not given) | 25.9µM* | 6.5% | i | i | ? | ?
COc1cc(/C=N/Nc2ccccc2C(F)(F)F)ccc1O | 2.5% | 3.1% | i | i | 1.6% | 2.5%
Cc1ccccc1OCC(O)CN1CCN(CCN2C(=O)c3cccc4cccc(c34)C2=O)CC1 (stereo not given) | 3.3% | 10.0% | ? | ? | 15.0% | 5.4%
Cc1ccc(Cl)cc1N1CCN(CCCNC(=O)c2ccc3nc(N4CCCCC4)sc3c2)CC1 | · | · | ? | 16.4µM* | · | ·
CC(C)Oc1ccc(CN2CCC2(C)C(=O)NCc2cccc3ccccc23)cc1 (stereo not given) | 18.4µM* | · | ? | ? | · | ?
